# Values without a mark were called inactive. Results filed as inconclusive are left out. A call without a number means that no potency is given here. Calls of active or inactive are those of the source. Unless noted, the call rests on the fitted dose curve.
# How the values were obtained:
# [1] = biological target: Gonadotropin-releasing hormone receptor (Homo sapiens) (UniProt P30968); experiment: Human gonadotropin-releasing hormone receptor (GnRHR) small molecule agonists, calcium flux assay in GnRHR-HEK293 cells (AID 1920063); further: nearly all actives have a fitted effect of over 35% in size
# Sequence of Gonadotropin-releasing hormone receptor (Homo sapiens) (P30968 whole entry, looked up): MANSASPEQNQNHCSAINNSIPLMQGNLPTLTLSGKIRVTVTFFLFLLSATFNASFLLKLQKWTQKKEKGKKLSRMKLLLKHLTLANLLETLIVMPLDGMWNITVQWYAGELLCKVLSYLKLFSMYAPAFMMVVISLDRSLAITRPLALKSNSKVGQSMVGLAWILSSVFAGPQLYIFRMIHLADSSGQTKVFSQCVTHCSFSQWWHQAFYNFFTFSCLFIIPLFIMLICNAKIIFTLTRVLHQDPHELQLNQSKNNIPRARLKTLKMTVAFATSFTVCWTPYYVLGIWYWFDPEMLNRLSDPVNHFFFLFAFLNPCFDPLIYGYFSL
# Method in brief: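 Stable human GnRHR HEK293 line. 18 h plating, then calcium dye for 1 h at 37 C. Agonist-mode compound addition from DMSO stocks; fluorescence monitored 3 min.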
# [2] = biological target: KiSS-1 receptor (Homo sapiens) (UniProt Q969F8); experiment: Human kisspeptin (KISS1R) small molecule agonists, calcium flux assay in KISS1R-HEK293 cells (AID 1920064; active means well fitted activation curve with a large enough effect in the repeat runs)
# Sequence of KiSS-1 receptor (Homo sapiens) (Q969F8 whole entry, looked up): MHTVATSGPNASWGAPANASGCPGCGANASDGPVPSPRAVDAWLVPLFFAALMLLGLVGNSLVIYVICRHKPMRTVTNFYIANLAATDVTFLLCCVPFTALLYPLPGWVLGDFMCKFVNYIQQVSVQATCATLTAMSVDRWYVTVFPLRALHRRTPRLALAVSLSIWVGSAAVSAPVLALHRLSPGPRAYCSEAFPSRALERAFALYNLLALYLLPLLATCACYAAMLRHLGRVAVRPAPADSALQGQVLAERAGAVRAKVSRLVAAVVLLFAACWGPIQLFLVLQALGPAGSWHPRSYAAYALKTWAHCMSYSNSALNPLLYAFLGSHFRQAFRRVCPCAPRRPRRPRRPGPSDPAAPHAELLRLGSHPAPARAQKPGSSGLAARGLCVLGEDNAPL
# Method in brief: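 After overnight (18 h) culture at 37 C/5% CO2, human KISS1R-HEK293 cells received calcium dye for 1 h, then test compound; emission at 540 nm (excitation 480 nm) was tracked for 3 min.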
# [3] = G protein-coupled receptor (GPCR) small molecule agonists, calcium flux assay: HEK293 wild type cell line counter screen (AID 1920065)
# Method in brief: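 Following 18 h incubation at 37 C/5% CO2, plates got calcium dye for 1 h; compounds, ATP or DMSO were then pinned in and fluorescence followed kinetically (480/540 nm).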
# [4] = p53 small molecule agonists, cell-based qHTS assay with human liver microsomes (AID 1963577);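 further: p53 response element beta-lactamase reporter cells with liver microsomes plus NADPH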
# Method in brief: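 16 h, 37 C exposure of p53RE-bla cells to compounds with human liver microsomes and NADPH (0.5 mg/mL final each); detection via LiveBLAzer mixture, 2 h dark at room temperature.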
# [5] = p53 small molecule agonists, cell-based qHTS assay with rat liver microsomes (AID 1963578)
# Method in brief: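 With rat liver microsomes and NADPH present (0.5 mg/mL final each), p53RE-bla cells are treated with compound for 16 h at 37 C. LiveBLAzer detection mixture is then applied for 2 h at room temperature in the dark.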
# [6] = p53 small molecule agonists, cell-based qHTS assay with human liver microsomes: qHTS cell viability counter screen (AID 1963579); further: nearly all actives have a fitted effect of over 45% in size
# Method in brief: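 In this multiplexed counter screen, the reporter plates were subsequently treated with CellTiter-Glo so that cell viability, reflected by luminescence, could be recorded for p53RE-bla cells dosed 16 h with compounds under microsomal activation (HLM and NADPH).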
# [7] = p53 small molecule agonists, cell-based qHTS assay with rat liver microsomes: qHTS cell viability counter screen (AID 1963580); further: nearly all actives have a fitted effect of over 45% in size
# Method in brief: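 Luminescent ATP readout (CellTiter-Glo, 30 min at room temperature) reports viability of p53RE-bla HCT-116 cells after 16 h at 37 C with test compounds under metabolic activation by rat liver microsomes and NADPH at 0.5 mg/mL final each.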
# [8] = p53 small molecule agonists, cell-based qHTS assay: qHTS cell viability counter screen (AID 1963581); further: nearly all actives have a fitted effect of over 45% in size
# Method in brief: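 qHTS counter screen: 16 h compound exposure at 37 C of p53RE-bla HCT-116 cells (4,000 per well, seeded 5 h prior), cell viability by ATP luminescence.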
# [9] = p53 small molecule agonists, cell-based qHTS assay (AID 1963582; active means well fitted activation curve with a large enough effect in the signal ratio in the repeat runs, not every such curve was filed as active; the % refers to the signal ratio)
# Method in brief: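 Measured: fluorescence from cleaved LiveBLAzer substrate. System: p53RE-bla cells, 16 h compound treatment at 37 C, 2 h substrate step at room temperature.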
# [10] = biological target: 5-hydroxytryptamine receptor 2A (Homo sapiens) (UniProt P28223); experiment: 5-hydroxytryptamine receptor 2A (HTR2A) small molecule antagonists, cell-based qHTS assay (AID 1963586); further: nearly all actives have a fitted effect of over 45% in size; further: potency means the concentration at half of the fitted maximal effect
# Sequence of 5-hydroxytryptamine receptor 2A (Homo sapiens) (P28223 whole entry, looked up): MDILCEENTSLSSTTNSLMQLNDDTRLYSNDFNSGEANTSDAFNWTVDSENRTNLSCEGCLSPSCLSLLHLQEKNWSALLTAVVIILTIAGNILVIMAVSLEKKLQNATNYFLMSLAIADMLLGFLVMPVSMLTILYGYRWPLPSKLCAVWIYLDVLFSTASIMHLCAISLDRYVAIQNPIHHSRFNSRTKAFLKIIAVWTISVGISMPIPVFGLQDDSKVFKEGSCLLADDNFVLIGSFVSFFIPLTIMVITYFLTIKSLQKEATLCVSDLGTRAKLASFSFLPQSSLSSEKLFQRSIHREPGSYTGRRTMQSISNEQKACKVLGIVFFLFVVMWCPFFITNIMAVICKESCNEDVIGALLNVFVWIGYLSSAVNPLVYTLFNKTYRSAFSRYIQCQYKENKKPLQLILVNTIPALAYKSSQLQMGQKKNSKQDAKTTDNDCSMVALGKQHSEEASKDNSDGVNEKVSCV
# Method in brief: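 CHO cells stably expressing human HTR2A were plated for 18 h at 37 C, then loaded with calcium dye for 1 h. Compounds were preincubated 5 min at room temperature before DOI (4 nM solution) was added. Kinetic fluorescence was read for 3 min.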
# [11] = biological target: 5-hydroxytryptamine receptor 2A (Homo sapiens) (UniProt P28223); experiment: 5-hydroxytryptamine receptor 2A (HTR2A) small molecule agonists, cell-based qHTS assay (AID 1963587); further: nearly all actives have a fitted effect of over 30% in size
# Method in brief: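 HTR2A-CHO cells, plated 18 h at 37 C/5% CO2, dye-loaded 1 h at 37 C; compounds in DMSO added by pin tool (agonist mode). Intracellular calcium flux read as kinetic fluorescence on FDSS over 2 min at 1 s intervals.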
# [12] = biological target: Muscarinic acetylcholine receptor M1 (Homo sapiens) (UniProt P11229); experiment: Cholinergic receptor muscarinic 1 (CHRM1) small molecule antagonists, cell-based qHTS assay (AID 1963588); further: nearly all actives have a fitted effect of over 40% in size; further: potency means the concentration at half of the fitted maximal effect
# Sequence of Muscarinic acetylcholine receptor M1 (Homo sapiens) (P11229 whole entry, looked up): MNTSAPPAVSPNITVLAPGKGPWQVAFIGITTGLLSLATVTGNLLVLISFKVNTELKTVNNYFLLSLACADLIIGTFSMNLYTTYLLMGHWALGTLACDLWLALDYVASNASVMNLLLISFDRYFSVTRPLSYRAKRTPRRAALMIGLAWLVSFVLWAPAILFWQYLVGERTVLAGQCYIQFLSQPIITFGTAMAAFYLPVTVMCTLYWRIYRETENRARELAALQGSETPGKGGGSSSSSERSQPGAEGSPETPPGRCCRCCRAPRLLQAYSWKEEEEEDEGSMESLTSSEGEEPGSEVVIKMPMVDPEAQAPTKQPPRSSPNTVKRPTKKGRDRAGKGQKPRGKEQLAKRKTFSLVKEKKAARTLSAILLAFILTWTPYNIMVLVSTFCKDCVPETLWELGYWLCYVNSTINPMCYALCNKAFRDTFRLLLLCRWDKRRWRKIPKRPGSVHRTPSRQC
# Method in brief: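 Compounds were tested at 15 concentrations in three independent runs. Dye-loaded CHRM1-CHO cells were exposed 5 min at room temperature before stimulation by acetylcholine added at 50nM. Intracellular calcium was read kinetically on FDSS for 3 min.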
# [13] = biological target: Muscarinic acetylcholine receptor M1 (Homo sapiens) (UniProt P11229); experiment: Cholinergic receptor muscarinic 1 (CHRM1) small molecule agonists, cell-based qHTS assay (AID 1963589); further: nearly all actives have a fitted effect of over 35% in size
# Method in brief: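 Kinetic fluorescence (1 s intervals) of calcium-sensitive dye in human M1 CHO cells after compound addition; cells pre-incubated 18 h at 37 C/5% CO2 and dye-loaded 1 h.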
# [14] = cAMP Responsive Elements (CRE) small molecule agonists, cell-based qHTS assay (AID 1963590); further: potency means the concentration at half of the fitted maximal effect
# Method in brief: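 Test agents in DMSO were incubated 3 h at 37 C/5% CO2 with CRE-bla HEK 293T cells seeded 18 h earlier; LiveBLAzer B/G FRET substrate was added and read after 2 h at room temperature.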
# [15] = biological target: Beta-2 adrenergic receptor (Homo sapiens) (UniProt P07550); experiment: Adrenergic beta2 receptor (ADRB2) small molecule antagonists, cell-based qHTS assay (AID 1963592); further: nearly all actives have a fitted effect of over 50% in size; further: potency means the concentration at half of the fitted maximal effect; on activity change, negative = inhibition: series mostly up to about 92 µM
# Sequence of Beta-2 adrenergic receptor (Homo sapiens) (P07550 whole entry, looked up): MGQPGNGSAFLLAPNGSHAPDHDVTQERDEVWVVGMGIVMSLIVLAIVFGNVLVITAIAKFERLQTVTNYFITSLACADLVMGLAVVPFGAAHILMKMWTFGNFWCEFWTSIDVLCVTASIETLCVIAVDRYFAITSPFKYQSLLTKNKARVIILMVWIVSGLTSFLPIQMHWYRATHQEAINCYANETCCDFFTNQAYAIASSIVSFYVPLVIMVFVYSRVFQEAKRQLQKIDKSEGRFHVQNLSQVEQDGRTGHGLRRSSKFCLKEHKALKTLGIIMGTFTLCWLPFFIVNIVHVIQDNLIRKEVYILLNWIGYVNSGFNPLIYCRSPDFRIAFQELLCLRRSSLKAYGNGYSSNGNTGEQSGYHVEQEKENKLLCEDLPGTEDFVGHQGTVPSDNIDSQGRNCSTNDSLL
# Method in brief: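 Assay format: CHO-ADRB2 cells, 18-20hr seeding at 37C/5% CO2, then compound plus 1nM isoproterenol agonist mix for 0.5hr RT. Homogeneous time-resolved fluorescence cAMP detection after 1hr, expressed as 665/615 nm ratio.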
# [16] = biological target: D(2) dopamine receptor (Homo sapiens) (UniProt P14416); experiment: Dopamine D2 receptor (DRD2) small molecule agonists, cell-based qHTS assay (AID 1963594); further: nearly all actives have a fitted effect of over 35% in size
# Sequence of D(2) dopamine receptor (Homo sapiens) (P14416 whole entry, looked up): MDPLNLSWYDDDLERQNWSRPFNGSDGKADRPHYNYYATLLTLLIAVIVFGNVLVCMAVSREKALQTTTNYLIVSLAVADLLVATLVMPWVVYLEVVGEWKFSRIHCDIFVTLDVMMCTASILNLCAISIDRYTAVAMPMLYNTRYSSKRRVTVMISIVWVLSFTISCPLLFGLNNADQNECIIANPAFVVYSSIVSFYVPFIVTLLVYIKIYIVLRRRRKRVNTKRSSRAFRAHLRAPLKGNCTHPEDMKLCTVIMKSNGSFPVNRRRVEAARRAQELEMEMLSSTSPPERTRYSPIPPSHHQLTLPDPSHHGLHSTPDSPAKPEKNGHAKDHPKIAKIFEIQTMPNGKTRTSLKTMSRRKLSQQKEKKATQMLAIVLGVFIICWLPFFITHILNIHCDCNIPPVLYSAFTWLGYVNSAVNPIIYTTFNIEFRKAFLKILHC
# Method in brief: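 HEK293 cells stably expressing DRD2 were cultured 24 h at 37 C, then given Ro20-1724 (0.1 mM final) and compounds for 10 min at room temperature. NKH477 (200nM) was then added for 30 min. cAMP was read by HTRF.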
# [17] = cAMP Responsive Elements (CRE) small molecule antagonists, cell-based qHTS assay (AID 1963591; active means well fitted inhibition curve with a large enough effect in the signal ratio in the repeat runs, not every such curve was filed as active; the % refers to the signal ratio)
# Method in brief: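 Reporter line CRE-bla HEK 293T in dialyzed-FBS DMEM; cells preincubated 18 h, treated 3 h with compound plus NKH477 (0.25 uM final); LiveBLAzer FRET, 2 h RT.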
# [18] = biological target: Beta-2 adrenergic receptor (Homo sapiens) (UniProt P07550); experiment: Adrenergic beta2 receptor (ADRB2) small molecule agonists, cell-based qHTS assay (AID 1963593);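 further: CHO cells stably overexpressing human ADRB2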
# Method in brief: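 CHO cells stably over-expressing ADRB2 were plated overnight at 37C, then dosed with compounds plus a stimulation mix containing 100uM IBMX and 25uM Ro-20-1724 for 0.5hr at room temperature. cAMP was measured by HTRF competition, 1hr.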
# [19] = biological target: D(2) dopamine receptor (Homo sapiens) (UniProt P14416); experiment: Dopamine D2 receptor (DRD2) small molecule antagonists, cell-based qHTS assay (AID 1963595; active means well fitted inhibition curve with a large enough effect in the signal ratio in the repeat runs, with a control signal flat; the % refers to the signal ratio; further: potency means the concentration at half of the fitted maximal effect)
# Method in brief: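 DRD2-HEK293; 0.1 mM Ro20-1724; cpd 10 min RT; NKH477 200 nM + quinpirole 12 nM, 30 min RT; HTRF cAMP (cAMP-d2/anti-cAMP cryptate), 665/620 nm ratio after 1 h.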
# [20] = Nuclear factor erythroid 2-related factor 2/antioxidant responsive element (Nrf2/ARE) small molecule agonists: luciferase reporter gene qHTS assay in human keratinocytes (AID 1919969); further: nearly all actives have a fitted effect of over 35% in size
structure (smiles),measurement,setting,value
CSc1ccc(O)cc1C,Potency,[1],inactive
same,Potency,[2],inactive
same,Potency,[3],inactive
same,Potency,[4],inactive
same,Potency,[5],inactive
same,Potency,[6],inactive
same,Potency,[7],inactive
same,Potency,[8],inactive
same,Potency,[9],inactive
same,Potency,[10],inactive
same,Potency,[11],inactive
same,Potency,[12],inactive
same,Potency,[13],inactive
same,Potency,[14],inactive
same,Potency,[15],inactive
same,Potency,[16],inactive
CCCCCc1ccc(O)cc1,Potency,[1],inactive
same,Potency,[2],inactive
same,Potency,[3],inactive
same,Potency,[4],inactive
same,Potency,[5],inactive
same,Potency,[6],inactive
same,Potency,[8],inactive
same,Potency,[9],inactive
same,Potency,[10],inactive
same,Potency,[14],inactive
same,Potency,[17],inactive
same,Potency,[15],inactive
same,Potency,[18],inactive
same,Potency,[16],inactive
same,Potency,[19],inactive
Cc1c(Cl)c(=O)oc2cc(O)ccc12,Potency,[20],inactive
same,Potency,[3],inactive
same,Potency,[6],inactive
same,Potency,[7],inactive
same,Potency,[8],inactive
same,Potency,[10],inactive
same,Potency,[11],inactive
same,Potency,[12],inactive
same,Potency,[13],inactive
same,Potency,[16],inactive
same,Potency,[19],inactive
COc1cc(C)nc(-n2nc(C)cc2OC)n1,Potency,[1],inactive
same,Potency,[2],inactive
same,Potency,[3],inactive
same,Potency,[4],inactive
same,Potency,[5],inactive
same,Potency,[6],inactive
same,Potency,[7],inactive
same,Potency,[8],inactive
same,Potency,[9],inactive
same,Potency,[10],inactive
same,Potency,[11],inactive
same,Potency,[12],inactive
same,Potency,[13],inactive
same,Potency,[14],inactive
same,Potency,[17],inactive
same,Potency,[15],inactive
same,Potency,[19],inactive
Cc1cc2c(cc1C(F)(F)F)N(C(=O)Nc1ccc(Oc3cccnc3C)nc1)CC2,Potency,[1],inactive
same,Potency,[2],inactive
same,Potency,[3],inactive
same,Potency,[4],inactive
same,Potency,[5],inactive
same,Potency,[6],inactive
same,Potency,[7],inactive
same,Potency,[8],inactive
same,Potency,[11],inactive
same,Potency,[12],inactive
same,Potency,[13],inactive
same,Potency,[15],27.7 µM (active)
same,Potency,[16],inactive
same,Potency,[19],6.2 µM (active)
C=C1C(=C/C=C2\CCC[C@]3(C)[C@@H]([C@H](C)/C=C/[C@@H](O)C4CC4)CC[C@@H]23)C[C@@H](O)C[C@@H]1O,Potency,[20],inactive
same,Potency,[3],inactive
same,Potency,[6],inactive
same,Potency,[7],inactive
same,Potency,[8],inactive
same,Potency,[12],inactive
same,Potency,[13],inactive
same,Potency,[15],inactive
same,Potency,[16],inactive
same,Potency,[19],inactive
O=C(O)CN(CCN(CC(=O)O)CC(=O)O)CC(=O)O,activity change,[1],"0.111% [at 2.04 µM, active compounds read high]"
same,activation,[2],-1.01% [at 2.72 µM]
same,activation,[3],0.597% [at 2.04 µM]
same,activation,[4],-9.46% [at 2.33 µM]
same,activation,[5],-7.74% [at 2.33 µM]
same,"activity change, negative = cytotoxicity",[6],-15.2% [at 2.33 µM]
same,"activity change, negative = cytotoxicity",[8],1.99% [at 2.33 µM]
same,activation,[9],-4.53% [at 2.33 µM]
same,"activity, negative = inhibition",[10],-0.852% [at 2.12 µM]
same,activation,[11],-0.659% [at 2.65 µM]
same,"activity, negative = inhibition",[12],37.7% [at 2.17 µM]
same,activation,[13],-0.34% [at 2.72 µM]
same,activation,[14],0.14% [at 3.27 µM]
same,"activity change, negative = inhibition",[17],1.65% [at 3.27 µM]
same,activation,[18],11.4% [at 3.27 µM]
same,activation,[16],2.74% [at 3.27 µM]
same,"activity change, negative = inhibition",[19],8.25% [at 3.28 µM]
C[C@@H](O[C@H]1OCCN(Cc2n[nH]c(=O)[nH]2)[C@H]1c1ccc(F)cc1)c1cc(C(F)(F)F)cc(C(F)(F)F)c1,Potency,[1],inactive
same,Potency,[2],inactive
same,Potency,[3],inactive
same,Potency,[4],inactive
same,Potency,[5],inactive
same,Potency,[6],inactive
same,Potency,[7],inactive
same,Potency,[9],inactive
same,Potency,[12],inactive
same,Potency,[13],inactive
same,Potency,[15],inactive
same,Potency,[16],inactive
same,Potency,[19],inactive
COc1cc2c(cc1OC)-c1cc(=Nc3c(C)cc(C)cc3C)n(C)c(=O)n1CC2,Potency,[1],inactive
same,Potency,[2],inactive
same,Potency,[3],inactive
same,Potency,[4],inactive
same,Potency,[5],inactive
same,Potency,[7],inactive
same,Potency,[8],inactive
same,Potency,[9],inactive
same,Potency,[10],inactive
same,Potency,[11],inactive
same,Potency,[13],inactive
same,Potency,[14],4.22 µM (active)
same,Potency,[15],inactive
same,Potency,[16],inactive
same,Potency,[19],15 µM (active)
C[C@@H](c1ncncc1F)C(O)(Cn1cncn1)c1ccc(F)cc1F (stereo not given in full),Potency,[1],inactive
same,Potency,[2],inactive
same,Potency,[3],inactive
same,Potency,[4],inactive
same,Potency,[5],inactive
same,Potency,[6],inactive
same,Potency,[7],inactive
same,Potency,[8],inactive
same,Potency,[9],inactive
same,Potency,[10],inactive
same,Potency,[11],inactive
same,Potency,[12],inactive
same,Potency,[13],inactive
same,Potency,[14],inactive
same,Potency,[17],inactive
same,Potency,[15],inactive
same,Potency,[18],inactive
same,Potency,[16],inactive
same,Potency,[19],inactive
Nc1ccc(N=Nc2ccccc2)c(N)c1,Potency,[1],inactive
same,Potency,[2],inactive
same,Potency,[3],inactive
same,Potency,[4],inactive
same,Potency,[5],inactive
same,Potency,[7],inactive
same,Potency,[8],inactive
same,Potency,[9],inactive
same,Potency,[10],1.64 µM (active)
same,Potency,[11],inactive
same,Potency,[12],23.2 µM (active)
same,Potency,[13],inactive
same,Potency,[14],inactive
same,Potency,[17],inactive
Clc1cc(Cl)c2c(c1)N=C1CCCCCN1C2,Potency,[1],inactive
same,Potency,[2],inactive
same,Potency,[3],inactive
same,Potency,[4],inactive
same,Potency,[5],inactive
same,Potency,[6],inactive
same,Potency,[7],inactive
same,Potency,[9],inactive
same,Potency,[10],inactive
same,Potency,[11],inactive
same,Potency,[13],inactive
same,Potency,[15],inactive
same,Potency,[18],inactive
same,Potency,[16],inactive
